Where “and” joins values, the source holds several entries; their conditions need not be identical. Equal entries are not always repeated. Some structures have more than one record in an assay (separate samples or runs), and their calls can disagree. Calls of active or inactive are those of the source. Unless noted, calls come from the whole dose curve; as a rule, active = well fitted curve in the direction sought with a large enough effect in the repeat runs; inconclusive = weak or mixed curves; inactive = no such curve, though single readings can be large; an effect the other way counts as inactive or inconclusive.
How the values were obtained:
[1] = qHTS assay to identify small molecule antagonists of the thyroid receptor (TR) signaling pathway - cell viability counter screen (AID 743064); conditions: GH3.TRE-Luc viability, CellTiter-Fluor, 24 h; series mostly up to 70.3 µM; note: nearly all actives have a fitted effect of over 50% in size; note: potency is the fitted concentration of half-maximal effect
Method in brief: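 Rat GH3 pituitary tumor cells stably expressing two TR response elements driving luciferase were plated, rested 4 h, then dosed with library compounds and T3 (1 nM final). After 23.5 h at 37 °C, CellTiter-Fluor was added for 30 min and fluorescence recorded.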

[2] = qHTS assay to identify small molecule antagonists of the estrogen receptor alpha (ER-alpha) signaling pathway - cell viability counter screen (AID 743074; calls by dose curve; note: nearly all actives have a fitted effect of over 45% in size; note: potency is the fitted concentration of half-maximal effect); conditions: ERalpha-bla HEK293 viability, CellTiter-Glo luminescence, 18 h; series mostly up to 69.4 µM
[3] = qHTS assay to identify small molecule antagonists of the estrogen receptor alpha (ER-alpha) signaling pathway using the BG1 cell line - cell viability counter screen (AID 743081); conditions: BG1Luc4E2 viability, CellTiter-Fluor, 22 h; series mostly up to 70.3 µM;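 note: compound given together with 17beta-estradiol as the ER stimulus; nearly all actives have a fitted effect of over 45% in size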; note: potency is the fitted concentration of half-maximal effect
[4] = tested on: thyroid hormone receptor (rat, GH3 cells); test: qHTS assay to identify small molecule agonists of the thyroid receptor (TR) signaling pathway (AID 743066; calls by dose curve); conditions: GH3.TRE-Luc cells, TR agonist luciferase, 24 h; series mostly up to 83.9 µM
Aromatase (Homo sapiens) = Aromatase (Homo sapiens) (UniProt P11511); test: qHTS assay to identify aromatase inhibitors (AID 743083); conditions: MCF-7 aro ERE, testosterone-driven ERE luciferase, 24 h; series mostly up to 70.3 µM; note: nearly all actives have a fitted effect of over 55% in size; note: potency is the fitted concentration of half-maximal effect
[5] = biological target: Estrogen receptor (Homo sapiens) (UniProt P03372); test: qHTS assay to identify small molecule agonists of the estrogen receptor alpha (ER-alpha) signaling pathway (AID 743075; calls by dose curve); conditions: HEK293 ER-alpha-UAS-bla, beta-lactamase FRET ratio, 18 h; series mostly up to 70.1 µM
[6] = qHTS assay to identify small molecule antagonists of the thyroid receptor (TR) signaling pathway (AID 743065); conditions: GH3.TRE-Luc, T3-stimulated luciferase inhibition, 23.5 h; series mostly up to 70.3 µM; note: nearly all actives have a fitted effect of over 55% in size; note: potency is the fitted concentration of half-maximal effect
Method in brief: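 Antagonism measured as loss of luciferase signal in GH3 cells stably carrying a TRE-luciferase reporter, co-treated with compound and T3 (1 nM final) for 23.5 h at 37 C. Viability was read in the same well by CellTiter-Fluor.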

[7] = biological target: Estrogen receptor (Homo sapiens) (UniProt P03372); test: qHTS assay to identify small molecule antagonists of the estrogen receptor alpha (ER-alpha) signaling pathway (AID 743069; active = well fitted curve in the direction sought with a large enough effect in the signal ratio in the repeat runs, not every such curve was filed as active; inconclusive = weak or mixed curves, or effect the other way; inactive = no such curve, though single readings can be large or run the other way; the % refers to the signal ratio; note: potency is the fitted concentration of half-maximal effect); conditions: HEK293 ER-alpha-UAS-bla, beta-lactamase ratio, antagonist mode; series mostly up to 69.4 µM
Method in brief: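 Fluorescence intensity from a beta-lactamase FRET substrate served as the read-out. Cells: HEK293 with stably integrated ER-alpha-UAS-bla reporter. Agonist 17beta-estradiol was co-added with compounds; incubation 18 hr at 37C, substrate 2 hr at room temperature.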

[8] = biological target: Estrogen receptor (Homo sapiens) (UniProt P03372); test: qHTS assay to identify small molecule agonists of the estrogen receptor alpha (ER-alpha) signaling pathway using the BG1 cell line (AID 743079); conditions: BG1Luc4E2 cells, ERE-luciferase agonist, 22 h; series mostly up to 70.3 µM; note: nearly all actives have a fitted effect of over 20% in size; note: potency is the fitted concentration of half-maximal effect
[9] = qHTS assay to identify small molecule antagonists of the estrogen receptor alpha (ER-alpha) signaling pathway using the BG1 cell line (AID 743080; calls by dose curve;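 note: BG1 cells stimulated with 17beta-estradiol alongside compound; nearly all actives have a fitted effect of over 25% in size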; note: potency is the fitted concentration of half-maximal effect); conditions: BG1Luc4E2 ERE-luciferase antagonist mode, luminescence; series mostly up to 70.3 µM
Method in brief: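 After 5 days in phenol-red-free 10% charcoal-stripped FBS medium, BG1-Luc-4E2 cells were seeded, left 24 h at 37 C, co-treated with compounds and 17beta-estradiol for 21.5 h, then assayed for viability and luciferase.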

Measured: Potency

Sequence of Estrogen receptor (Homo sapiens) (P03372 whole entry, looked up): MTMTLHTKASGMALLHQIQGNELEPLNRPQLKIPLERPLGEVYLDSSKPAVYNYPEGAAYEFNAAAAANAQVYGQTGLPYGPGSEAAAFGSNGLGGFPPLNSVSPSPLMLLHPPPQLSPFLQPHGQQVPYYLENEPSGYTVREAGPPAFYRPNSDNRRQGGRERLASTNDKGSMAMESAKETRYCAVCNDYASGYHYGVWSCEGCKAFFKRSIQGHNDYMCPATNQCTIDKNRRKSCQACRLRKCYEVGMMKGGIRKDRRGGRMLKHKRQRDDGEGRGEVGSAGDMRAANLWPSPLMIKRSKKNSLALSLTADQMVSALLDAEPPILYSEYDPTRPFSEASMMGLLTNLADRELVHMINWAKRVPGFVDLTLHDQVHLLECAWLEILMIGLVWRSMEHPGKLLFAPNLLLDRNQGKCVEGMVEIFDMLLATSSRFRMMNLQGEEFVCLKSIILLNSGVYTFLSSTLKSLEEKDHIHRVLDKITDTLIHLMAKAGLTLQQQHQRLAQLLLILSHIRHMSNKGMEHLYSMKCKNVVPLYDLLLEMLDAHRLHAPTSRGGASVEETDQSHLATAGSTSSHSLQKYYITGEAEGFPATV
Sequence of Aromatase (Homo sapiens) (P11511 whole entry, looked up): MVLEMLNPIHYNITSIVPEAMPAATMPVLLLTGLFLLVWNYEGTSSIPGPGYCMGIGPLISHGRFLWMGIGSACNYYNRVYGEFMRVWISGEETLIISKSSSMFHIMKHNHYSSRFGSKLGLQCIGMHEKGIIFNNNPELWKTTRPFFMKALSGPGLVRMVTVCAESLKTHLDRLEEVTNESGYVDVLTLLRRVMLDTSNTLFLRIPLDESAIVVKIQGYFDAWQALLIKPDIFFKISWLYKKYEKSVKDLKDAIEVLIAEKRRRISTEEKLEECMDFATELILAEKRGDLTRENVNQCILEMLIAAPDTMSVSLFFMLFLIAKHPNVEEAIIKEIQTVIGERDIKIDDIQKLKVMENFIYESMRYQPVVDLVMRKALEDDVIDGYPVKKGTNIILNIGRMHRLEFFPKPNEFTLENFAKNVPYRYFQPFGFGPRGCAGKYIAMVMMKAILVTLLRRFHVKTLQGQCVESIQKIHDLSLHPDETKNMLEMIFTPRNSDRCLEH

CC(C)(C)c1ccccc1
inactive: [1] | [2] | [3]

CCCCCCC(O)CCCCCCCCCCC(=O)O (configuration not stated)
inactive: [1] | [4] | Aromatase (Homo sapiens)

C[N+]1([O-])CCOCC1
inactive: [4] | [2] | [3] | Aromatase (Homo sapiens)

CCN(CC)C(=S)SSC(=S)N(CC)CC
inactive: [5] | [3]
active: [1] 34.2 µM | Aromatase (Homo sapiens) 168 nM and 68.6 nM and 55.8 nM
inactive and 39.8 µM (active): [2]

N[C@@H]1CONC1=O
inactive: [3] | Aromatase (Homo sapiens)

O=Cc1ccc(Cl)cc1
inactive: [6] | [4] | [2] | [3] | Aromatase (Homo sapiens)

OCCN1CCNCC1
not listed: [2] | [4] | [6]
inactive: all other assays above

CC(C)(C)NCC(O)c1cc(O)cc(O)c1 (configuration not stated)
inactive: [6] | [4] | [2] | [3] | Aromatase (Homo sapiens)

c1ccc2c(c1)-c1cccc3c1c-2cc1ccccc13
inactive: [2] | [8] | [9] | [3] | Aromatase (Homo sapiens)

CCc1cc(C(C)(C)C)c(O)c(C(C)(C)C)c1
inactive: [4] | [2] | [3] | Aromatase (Homo sapiens)

CCCCC(CC)COC(=O)CC(C(=O)OCC(CC)CCCC)S(=O)(=O)O (configuration not stated)
47.1 µM (active) and inactive: [2]
active: [7] 21.3 µM [inhibitor] and 54.9 µM [inhibitor]
inactive and 15 µM (active): [8]
not listed: [1] | [6]
inactive: all other assays above

CCCCCCCCCCCC[N+](C)(C)C
active: [1] 17.2 µM and 13.7 µM and 15.4 µM | [3] 60.9 µM | Aromatase (Homo sapiens) 24.3 µM and 17.2 µM and 21.7 µM
inactive and 54.9 µM (active): [2]

Oc1c(Cl)cc(Cl)cc1Sc1cc(Cl)cc(Cl)c1O
active: [7] 6.93 µM [inconclusive] and 1.77 µM [inconclusive] | [2] 21.9 µM and 44.4 µM and 27.5 µM | [9] 26.6 µM and 48.6 µM | Aromatase (Homo sapiens) 21.1 µM and 15.4 µM and 17.5 µM
inactive: [4] | [5] | [3]

CC(=O)CC(=O)Nc1ccc2[nH]c(=O)[nH]c2c1
not listed: [1]
inactive: all other assays above

CC[C@@H](N)CO
not listed: [1] | [6]
inactive: all other assays above

NC(N)=NC(=O)Cc1c(Cl)cccc1Cl
inactive: [4] | [2] | Aromatase (Homo sapiens)

Nc1ccc(O)cc1
inactive and 31.8 µM (active): Aromatase (Homo sapiens)
inactive: [2] | [5] | [8] | [9]
active: [1] 8.41 µM and 17.2 µM and 14.2 µM
inactive and 63.5 µM (active): [3]

CCCCCCCCCCCCCC[P+](CCCC)(CCCC)CCCC
active: [1] 2.16 µM and 2.17 µM | [7] 21.9 µM [cytotoxic] | [2] 3.45 µM and 8.71 µM | [9] 6.82 µM and 4.86 µM | [3] 17.1 µM and 15.4 µM | Aromatase (Homo sapiens) 7.65 µM and 6.11 µM

O=C(O)c1cc(Cl)cc(Cl)c1
not listed: [1]
inactive: all other assays above

C1COC(NC(C2CC2)C2CC2)=N1
active: [6] 29.8 µM
not listed: [1] | [8]
inactive: all other assays above

CC(C)CCOCc1ccccc1
not listed: [4] | [6]
inactive: all other assays above

NC(=Nc1ccccc1)Nc1ccccc1
inactive: [6] | [4] | [7] | [2] | [5]
active: Aromatase (Homo sapiens) 21.1 µM

CC(COc1ccccc1)N(CCCl)Cc1ccccc1 (configuration not stated)
inactive: [2] | [3] | Aromatase (Homo sapiens)

CC(=O)O[C@]1(C(C)=O)CC[C@H]2[C@@H]3C[C@H](C)C4=CC(=O)CC[C@]4(C)[C@H]3CC[C@@]21C
inactive: [1] | [2] | [5] | [8] | [3] | Aromatase (Homo sapiens)

C/C=C/c1ccc(OCC)c(O)c1
inactive: [4] | [2] | [3] | Aromatase (Homo sapiens)

CC1COc2c(N3CCN(C)CC3)c(F)cc3c(=O)c(C(=O)O)cn1c23 (configuration not stated)
inactive: [4] | [2] | [3] | Aromatase (Homo sapiens)

O
inactive: [1] | [2] | [3] | Aromatase (Homo sapiens)

From PubChem BioAssay (Tox21)
